# Source: ChEMBL document CHEMBL1961873, “Compounds: GSK PKIS; Assays: Nanosyn kinase panel” (2012)
# Tests used:
# [1] = biological target: T1, Tyrosine-protein kinase ITK/TSK (Homo sapiens) (UniProt Q08881); settings: at 1 µM;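 also: values are mean percent inhibition of ITK from the GSK PKIS screen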
# T1 sequence (whole entry): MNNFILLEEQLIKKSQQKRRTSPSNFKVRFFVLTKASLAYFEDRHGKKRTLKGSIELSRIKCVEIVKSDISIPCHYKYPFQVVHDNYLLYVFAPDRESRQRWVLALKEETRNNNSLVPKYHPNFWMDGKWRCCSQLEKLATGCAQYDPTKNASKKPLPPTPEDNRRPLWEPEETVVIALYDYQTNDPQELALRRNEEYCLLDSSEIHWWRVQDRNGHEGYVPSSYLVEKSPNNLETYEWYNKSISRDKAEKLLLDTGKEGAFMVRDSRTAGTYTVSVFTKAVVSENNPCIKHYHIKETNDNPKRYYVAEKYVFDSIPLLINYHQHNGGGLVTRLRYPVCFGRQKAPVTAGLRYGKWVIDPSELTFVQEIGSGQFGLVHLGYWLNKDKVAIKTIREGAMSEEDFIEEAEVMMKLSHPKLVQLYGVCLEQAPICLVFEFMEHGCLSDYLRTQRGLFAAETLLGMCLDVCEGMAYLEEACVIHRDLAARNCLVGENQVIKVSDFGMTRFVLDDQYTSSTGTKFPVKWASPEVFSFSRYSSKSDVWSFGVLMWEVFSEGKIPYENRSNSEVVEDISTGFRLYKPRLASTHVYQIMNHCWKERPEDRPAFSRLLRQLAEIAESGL
# [2] = biological target: Tyrosine-protein kinase JAK1 (Homo sapiens) (UniProt P23458); settings: at 0.1 µM
# Tyrosine-protein kinase JAK1 (Homo sapiens), sequence (P23458 whole entry): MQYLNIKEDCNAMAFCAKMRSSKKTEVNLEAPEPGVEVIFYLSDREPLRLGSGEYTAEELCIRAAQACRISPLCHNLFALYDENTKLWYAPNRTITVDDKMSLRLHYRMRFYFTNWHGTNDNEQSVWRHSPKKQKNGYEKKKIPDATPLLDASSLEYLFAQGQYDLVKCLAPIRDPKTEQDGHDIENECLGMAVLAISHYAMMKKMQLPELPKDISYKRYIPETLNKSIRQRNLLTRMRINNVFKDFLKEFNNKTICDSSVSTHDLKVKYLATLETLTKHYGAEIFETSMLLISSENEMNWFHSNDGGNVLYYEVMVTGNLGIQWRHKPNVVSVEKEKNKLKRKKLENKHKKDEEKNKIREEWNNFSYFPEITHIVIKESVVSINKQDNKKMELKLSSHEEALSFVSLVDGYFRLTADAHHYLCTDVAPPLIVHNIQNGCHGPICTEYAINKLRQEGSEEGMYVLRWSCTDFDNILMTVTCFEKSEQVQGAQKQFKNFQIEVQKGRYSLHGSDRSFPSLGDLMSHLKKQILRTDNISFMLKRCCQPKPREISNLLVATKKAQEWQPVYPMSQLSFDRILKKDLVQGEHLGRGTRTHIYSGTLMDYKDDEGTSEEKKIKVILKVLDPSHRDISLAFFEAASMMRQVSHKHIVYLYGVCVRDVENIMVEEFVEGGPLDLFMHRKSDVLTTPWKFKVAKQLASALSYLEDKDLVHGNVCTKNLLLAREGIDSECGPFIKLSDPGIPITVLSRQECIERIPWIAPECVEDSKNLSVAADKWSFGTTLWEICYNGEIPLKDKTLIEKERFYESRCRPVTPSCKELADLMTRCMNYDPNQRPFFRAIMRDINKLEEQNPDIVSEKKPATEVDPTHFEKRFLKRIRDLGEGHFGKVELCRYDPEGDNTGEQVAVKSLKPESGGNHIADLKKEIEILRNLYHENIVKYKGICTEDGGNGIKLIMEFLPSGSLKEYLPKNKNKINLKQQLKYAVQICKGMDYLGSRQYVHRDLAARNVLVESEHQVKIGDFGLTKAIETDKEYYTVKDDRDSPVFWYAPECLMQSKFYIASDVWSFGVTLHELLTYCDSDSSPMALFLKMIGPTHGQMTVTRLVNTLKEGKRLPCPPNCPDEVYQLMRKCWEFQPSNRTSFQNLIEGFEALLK
# [3] = biological target: Tyrosine-protein kinase JAK1 (Homo sapiens) (UniProt P23458); settings: at 1 µM
# [4] = biological target: Tyrosine-protein kinase JAK2 (Homo sapiens) (UniProt O60674); settings: at 0.1 µM
# [5] = biological target: Tyrosine-protein kinase JAK2 (Homo sapiens) (UniProt O60674); settings: at 1 µM
# [6] = biological target: T2, Tyrosine-protein kinase JAK3 (Homo sapiens) (UniProt P52333); settings: at 0.1 µM
# T2 sequence (whole entry): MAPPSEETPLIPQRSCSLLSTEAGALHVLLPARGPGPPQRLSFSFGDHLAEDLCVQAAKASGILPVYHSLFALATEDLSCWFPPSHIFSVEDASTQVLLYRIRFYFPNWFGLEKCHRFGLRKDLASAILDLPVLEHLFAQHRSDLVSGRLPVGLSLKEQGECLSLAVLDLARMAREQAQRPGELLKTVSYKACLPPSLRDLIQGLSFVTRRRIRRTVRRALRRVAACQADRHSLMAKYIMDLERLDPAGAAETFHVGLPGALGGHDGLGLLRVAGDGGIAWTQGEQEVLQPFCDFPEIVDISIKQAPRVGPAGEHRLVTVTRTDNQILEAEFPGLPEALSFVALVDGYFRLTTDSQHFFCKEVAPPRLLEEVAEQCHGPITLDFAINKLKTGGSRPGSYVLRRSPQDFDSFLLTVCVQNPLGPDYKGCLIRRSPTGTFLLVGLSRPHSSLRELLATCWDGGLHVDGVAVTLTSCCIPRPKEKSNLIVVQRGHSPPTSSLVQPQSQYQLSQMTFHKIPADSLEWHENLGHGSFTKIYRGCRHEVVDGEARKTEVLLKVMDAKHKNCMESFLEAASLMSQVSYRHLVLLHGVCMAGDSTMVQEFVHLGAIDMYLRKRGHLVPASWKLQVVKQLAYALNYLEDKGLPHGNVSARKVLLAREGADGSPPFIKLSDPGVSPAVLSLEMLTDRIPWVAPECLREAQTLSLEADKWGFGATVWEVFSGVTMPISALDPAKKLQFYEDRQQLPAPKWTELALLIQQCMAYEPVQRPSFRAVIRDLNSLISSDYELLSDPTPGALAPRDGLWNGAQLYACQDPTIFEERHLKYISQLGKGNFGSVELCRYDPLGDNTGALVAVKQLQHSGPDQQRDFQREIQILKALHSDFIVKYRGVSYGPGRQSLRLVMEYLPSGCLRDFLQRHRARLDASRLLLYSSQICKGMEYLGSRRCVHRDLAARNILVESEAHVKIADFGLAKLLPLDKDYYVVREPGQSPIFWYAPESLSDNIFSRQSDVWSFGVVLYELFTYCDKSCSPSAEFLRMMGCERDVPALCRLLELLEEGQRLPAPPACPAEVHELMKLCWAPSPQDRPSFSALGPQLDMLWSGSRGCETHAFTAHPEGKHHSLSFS
# [7] = biological target: T2, Tyrosine-protein kinase JAK3 (Homo sapiens); settings: at 1 µM
# [8] = biological target: Vascular endothelial growth factor receptor 2 (Homo sapiens) (UniProt P35968); settings: at 0.1 µM
# Vascular endothelial growth factor receptor 2 (Homo sapiens), sequence (P35968 whole entry): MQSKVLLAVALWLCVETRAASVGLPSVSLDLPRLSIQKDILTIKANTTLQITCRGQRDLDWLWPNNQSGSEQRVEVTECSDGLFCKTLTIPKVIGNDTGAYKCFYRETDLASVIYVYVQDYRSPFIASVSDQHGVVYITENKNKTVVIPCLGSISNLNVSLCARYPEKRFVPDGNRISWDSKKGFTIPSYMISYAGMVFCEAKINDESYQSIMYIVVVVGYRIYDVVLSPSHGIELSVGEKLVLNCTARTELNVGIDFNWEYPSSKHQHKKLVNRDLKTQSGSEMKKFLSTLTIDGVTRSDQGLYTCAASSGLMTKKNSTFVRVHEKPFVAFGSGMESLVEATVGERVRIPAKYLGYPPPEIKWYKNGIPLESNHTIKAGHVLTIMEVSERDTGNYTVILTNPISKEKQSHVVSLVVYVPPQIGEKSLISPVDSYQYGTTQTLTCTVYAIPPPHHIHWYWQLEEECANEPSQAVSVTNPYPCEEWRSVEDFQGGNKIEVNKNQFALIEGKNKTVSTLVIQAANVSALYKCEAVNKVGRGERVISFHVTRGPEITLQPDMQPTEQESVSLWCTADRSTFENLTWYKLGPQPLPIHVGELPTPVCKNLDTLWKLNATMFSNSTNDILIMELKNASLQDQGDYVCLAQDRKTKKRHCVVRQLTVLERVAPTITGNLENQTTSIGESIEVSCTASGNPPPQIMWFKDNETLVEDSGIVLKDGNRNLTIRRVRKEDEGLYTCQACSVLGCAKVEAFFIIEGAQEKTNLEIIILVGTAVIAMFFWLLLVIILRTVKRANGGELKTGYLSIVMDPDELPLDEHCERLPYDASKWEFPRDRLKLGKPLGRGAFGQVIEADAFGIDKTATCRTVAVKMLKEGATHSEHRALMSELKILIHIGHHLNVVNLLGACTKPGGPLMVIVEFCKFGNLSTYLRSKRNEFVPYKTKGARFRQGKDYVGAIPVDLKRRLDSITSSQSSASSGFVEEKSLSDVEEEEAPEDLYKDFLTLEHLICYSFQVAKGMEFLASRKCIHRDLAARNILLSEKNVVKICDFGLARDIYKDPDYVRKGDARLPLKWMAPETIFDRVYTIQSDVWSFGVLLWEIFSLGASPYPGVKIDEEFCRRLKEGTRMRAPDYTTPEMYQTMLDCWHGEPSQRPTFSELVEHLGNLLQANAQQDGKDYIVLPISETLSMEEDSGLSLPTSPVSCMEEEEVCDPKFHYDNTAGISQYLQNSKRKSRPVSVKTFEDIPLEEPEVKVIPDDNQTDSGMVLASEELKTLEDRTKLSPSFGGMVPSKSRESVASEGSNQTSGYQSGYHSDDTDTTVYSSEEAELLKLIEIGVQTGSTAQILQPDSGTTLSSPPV
# [9] = biological target: Vascular endothelial growth factor receptor 2 (Homo sapiens) (UniProt P35968); settings: at 1 µM
# [10] = biological target: Mast/stem cell growth factor receptor Kit (Homo sapiens) (UniProt P10721); settings: at 0.1 µM
# Mast/stem cell growth factor receptor Kit (Homo sapiens), sequence (P10721 whole entry): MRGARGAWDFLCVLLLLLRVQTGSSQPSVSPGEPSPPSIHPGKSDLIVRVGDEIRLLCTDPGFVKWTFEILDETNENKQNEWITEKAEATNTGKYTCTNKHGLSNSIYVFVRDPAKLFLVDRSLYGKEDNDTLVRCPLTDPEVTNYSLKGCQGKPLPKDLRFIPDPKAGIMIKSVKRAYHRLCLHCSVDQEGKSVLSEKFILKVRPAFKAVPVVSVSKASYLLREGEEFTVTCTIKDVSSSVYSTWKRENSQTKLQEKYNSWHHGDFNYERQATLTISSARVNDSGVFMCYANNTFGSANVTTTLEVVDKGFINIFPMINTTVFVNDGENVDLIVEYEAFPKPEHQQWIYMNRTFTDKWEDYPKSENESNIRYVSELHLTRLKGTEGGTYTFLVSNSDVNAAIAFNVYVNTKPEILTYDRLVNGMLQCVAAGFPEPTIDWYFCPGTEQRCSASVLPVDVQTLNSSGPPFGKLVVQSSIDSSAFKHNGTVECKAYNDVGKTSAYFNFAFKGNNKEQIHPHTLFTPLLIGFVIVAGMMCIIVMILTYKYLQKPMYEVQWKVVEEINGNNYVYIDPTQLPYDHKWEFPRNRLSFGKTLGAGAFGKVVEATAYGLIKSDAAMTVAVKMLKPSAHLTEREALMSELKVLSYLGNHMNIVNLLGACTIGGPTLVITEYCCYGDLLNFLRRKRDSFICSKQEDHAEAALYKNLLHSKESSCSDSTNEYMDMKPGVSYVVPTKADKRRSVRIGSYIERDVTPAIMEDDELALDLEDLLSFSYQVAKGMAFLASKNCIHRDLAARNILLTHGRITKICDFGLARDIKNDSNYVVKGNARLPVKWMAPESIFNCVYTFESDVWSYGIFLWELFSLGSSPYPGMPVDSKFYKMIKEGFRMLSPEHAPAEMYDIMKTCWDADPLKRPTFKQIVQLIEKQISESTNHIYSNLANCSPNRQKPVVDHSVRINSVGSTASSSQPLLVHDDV
# [11] = biological target: Mast/stem cell growth factor receptor Kit (Homo sapiens) (UniProt P10721); settings: at 1 µM
# [12] = system: Mast/stem cell growth factor receptor Kit (Homo sapiens), P10721 [D816V]; settings: at 0.1 µM
# Mast/stem cell growth factor receptor Kit (Homo sapiens), P10721 [D816V], sequence (P10721 whole entry D816V): as the sequence (P10721 whole entry) above, with D816V counted along it
# [13] = system: Mast/stem cell growth factor receptor Kit (Homo sapiens), P10721 [D816V]; settings: at 1 µM
# [14] = system: Mast/stem cell growth factor receptor Kit (Homo sapiens), P10721 [T670I]; settings: at 0.1 µM
# Mast/stem cell growth factor receptor Kit (Homo sapiens), P10721 [T670I], sequence (P10721 whole entry T670I): as the sequence (P10721 whole entry) above, with T670I counted along it
# [15] = system: Mast/stem cell growth factor receptor Kit (Homo sapiens), P10721 [T670I]; settings: at 1 µM
# [16] = system: Mast/stem cell growth factor receptor Kit (Homo sapiens), P10721 [V560G]; settings: at 0.1 µM
# Mast/stem cell growth factor receptor Kit (Homo sapiens), P10721 [V560G], sequence (P10721 whole entry V560G): as the sequence (P10721 whole entry) above, with V560G counted along it
# [17] = system: Mast/stem cell growth factor receptor Kit (Homo sapiens), P10721 [V560G]; settings: at 1 µM
# [18] = biological target: Tyrosine-protein kinase Lck (Homo sapiens) (UniProt P06239); settings: at 0.1 µM
# Tyrosine-protein kinase Lck (Homo sapiens), sequence (P06239 2-509 limits assumed): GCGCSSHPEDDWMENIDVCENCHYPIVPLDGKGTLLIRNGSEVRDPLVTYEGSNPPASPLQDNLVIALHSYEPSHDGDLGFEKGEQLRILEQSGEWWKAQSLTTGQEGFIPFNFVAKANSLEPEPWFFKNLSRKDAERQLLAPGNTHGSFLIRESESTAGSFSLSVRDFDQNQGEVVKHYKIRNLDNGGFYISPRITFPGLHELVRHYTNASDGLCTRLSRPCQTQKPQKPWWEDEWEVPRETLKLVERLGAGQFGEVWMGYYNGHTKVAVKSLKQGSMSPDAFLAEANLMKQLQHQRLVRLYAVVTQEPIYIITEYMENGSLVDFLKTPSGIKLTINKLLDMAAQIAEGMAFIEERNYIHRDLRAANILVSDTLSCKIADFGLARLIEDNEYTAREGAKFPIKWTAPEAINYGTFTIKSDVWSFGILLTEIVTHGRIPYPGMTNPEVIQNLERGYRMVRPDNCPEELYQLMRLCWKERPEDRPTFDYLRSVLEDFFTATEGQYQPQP
# [19] = biological target: Tyrosine-protein kinase Lck (Homo sapiens) (UniProt P06239); settings: at 1 µM
# [20] = biological target: Leukocyte tyrosine kinase receptor (Homo sapiens) (UniProt P29376); settings: at 0.1 µM
# Leukocyte tyrosine kinase receptor (Homo sapiens), sequence (P29376 whole entry): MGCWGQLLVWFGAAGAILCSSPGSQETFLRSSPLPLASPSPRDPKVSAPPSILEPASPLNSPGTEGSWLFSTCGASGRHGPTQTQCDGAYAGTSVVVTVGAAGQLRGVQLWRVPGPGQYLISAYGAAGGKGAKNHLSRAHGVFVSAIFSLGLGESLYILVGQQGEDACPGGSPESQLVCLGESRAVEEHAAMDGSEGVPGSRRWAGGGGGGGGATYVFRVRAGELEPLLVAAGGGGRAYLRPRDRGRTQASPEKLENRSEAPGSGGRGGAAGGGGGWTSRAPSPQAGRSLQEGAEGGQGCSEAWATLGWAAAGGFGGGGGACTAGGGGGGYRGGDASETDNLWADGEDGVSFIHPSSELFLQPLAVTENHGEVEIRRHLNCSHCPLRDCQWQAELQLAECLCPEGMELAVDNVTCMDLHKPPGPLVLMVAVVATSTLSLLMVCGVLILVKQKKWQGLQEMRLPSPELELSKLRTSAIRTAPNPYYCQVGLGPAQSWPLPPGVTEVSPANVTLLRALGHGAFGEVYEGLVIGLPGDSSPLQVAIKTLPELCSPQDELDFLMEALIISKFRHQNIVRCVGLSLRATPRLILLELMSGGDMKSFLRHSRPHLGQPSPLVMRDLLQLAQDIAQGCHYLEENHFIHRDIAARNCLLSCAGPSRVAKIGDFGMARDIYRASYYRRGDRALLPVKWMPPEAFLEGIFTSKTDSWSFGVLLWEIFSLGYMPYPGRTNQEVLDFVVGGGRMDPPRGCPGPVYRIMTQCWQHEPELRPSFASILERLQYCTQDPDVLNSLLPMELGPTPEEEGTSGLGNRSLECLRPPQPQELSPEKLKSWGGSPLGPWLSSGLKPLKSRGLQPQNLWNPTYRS
structure (smiles),measurement,setting,value
Nc1nc(-c2ccc(F)cc2)c(-c2ccc3ncccc3n2)s1,inhibition,[1],2.71%
same,inhibition,[2],2.95%
same,inhibition,[3],6.76%
same,inhibition,[4],2.05%
same,inhibition,[5],4.07%
same,inhibition,[6],-0.98%
same,inhibition,[7],1.8%
same,inhibition,[8],33.2%
same,inhibition,[9],71.1%
same,inhibition,[10],3.28%
same,inhibition,[11],9.66%
same,inhibition,[12],1.91%
same,inhibition,[13],5.04%
same,inhibition,[14],4.73%
same,inhibition,[15],5.34%
same,inhibition,[16],2.59%
same,inhibition,[17],2.66%
same,inhibition,[18],9.43%
same,inhibition,[19],16.7%
same,inhibition,[20],3.99%
Clc1ccc(-c2nn3ncccc3c2-c2ccnc(Nc3ccccc3)n2)cc1,inhibition,[1],2.29%
same,inhibition,[2],-4.43%
same,inhibition,[3],-2.06%
same,inhibition,[4],1.44%
same,inhibition,[5],0.88%
same,inhibition,[6],0.42%
same,inhibition,[7],2.99%
same,inhibition,[8],11.2%
same,inhibition,[9],42.1%
same,inhibition,[10],11.7%
same,inhibition,[11],66.9%
same,inhibition,[12],1.51%
same,inhibition,[13],-1.04%
same,inhibition,[14],-3.61%
same,inhibition,[15],9.51%
same,inhibition,[16],3.31%
same,inhibition,[17],39.8%
same,inhibition,[18],13.9%
same,inhibition,[19],60%
same,inhibition,[20],1.38%
COc1ccc2[nH]c3c4[nH]c5ccc(OC)cc5c4c4c(c3c2c1)C(=O)NC4=O,inhibition,[1],6.11%
same,inhibition,[2],0.96%
same,inhibition,[3],5.89%
same,inhibition,[4],-0.61%
same,inhibition,[5],-1.31%
same,inhibition,[6],-1.14%
same,inhibition,[7],12.8%
same,inhibition,[8],42.5%
same,inhibition,[9],68.3%
same,inhibition,[10],31.3%
same,inhibition,[11],79.9%
same,inhibition,[12],31.6%
same,inhibition,[13],75.4%
same,inhibition,[14],6.78%
same,inhibition,[15],44.2%
same,inhibition,[16],3.53%
same,inhibition,[17],31.2%
same,inhibition,[18],4.72%
same,inhibition,[19],21.1%
same,inhibition,[20],37.8%
CC(C)COC(=O)c1ccc2c(c1)/C(=C/Nc1ccc(S(N)(=O)=O)cc1)C(=O)N2,inhibition,[1],5.29%
same,inhibition,[2],0.07%
same,inhibition,[3],12.7%
same,inhibition,[4],-0.31%
same,inhibition,[5],12.3%
same,inhibition,[6],2.41%
same,inhibition,[7],45.5%
same,inhibition,[8],40.4%
same,inhibition,[9],71.5%
same,inhibition,[10],-0.74%
same,inhibition,[11],24.6%
same,inhibition,[12],2.4%
same,inhibition,[13],35.2%
same,inhibition,[14],-2.43%
same,inhibition,[15],6.53%
same,inhibition,[16],2.21%
same,inhibition,[17],5.62%
same,inhibition,[18],0.55%
same,inhibition,[19],13.9%
same,inhibition,[20],0.07%
CCn1cc(-c2ccnc3[nH]ccc23)c(-c2cccc(NC(=O)Nc3ccc(OCc4ccccc4)cc3)c2)n1,inhibition,[1],-0.24%
same,inhibition,[2],1.9%
same,inhibition,[3],1.7%
same,inhibition,[4],-0.01%
same,inhibition,[5],-1.69%
same,inhibition,[6],-1.38%
same,inhibition,[7],-0.25%
same,inhibition,[8],0.29%
same,inhibition,[9],7.33%
same,inhibition,[10],-2.3%
same,inhibition,[11],-0.41%
same,inhibition,[12],1.35%
same,inhibition,[13],-0.05%
same,inhibition,[14],-1.41%
same,inhibition,[15],-1.25%
same,inhibition,[16],-1.87%
same,inhibition,[17],-1.14%
same,inhibition,[18],2.58%
same,inhibition,[19],21.8%
same,inhibition,[20],1.35%
CC(C)(CO)CNC(=O)c1ccc2c(c1)/C(=N/Nc1ccc(S(N)(=O)=O)cc1)C(=O)N2,inhibition,[1],1.2%
same,inhibition,[2],1.29%
same,inhibition,[3],2.13%
same,inhibition,[4],-1.03%
same,inhibition,[5],1.02%
same,inhibition,[6],-0.67%
same,inhibition,[7],13.5%
same,inhibition,[8],9.03%
same,inhibition,[9],56%
same,inhibition,[10],-4.53%
same,inhibition,[11],6.13%
same,inhibition,[12],-0.32%
same,inhibition,[13],9.15%
same,inhibition,[14],-1.23%
same,inhibition,[15],-1.94%
same,inhibition,[16],-0.35%
same,inhibition,[17],1.1%
same,inhibition,[18],0.12%
same,inhibition,[19],3.08%
same,inhibition,[20],-1.7%
